Assay outcomes from PubChem.
Pf growth 96h – P. falciparum growth inhibition at 96 hour, primary screen for plastid delayed-death inhibitors | P. falciparum luciferase reporter growth, 96 h | 320,000 compounds, 6.9% hits | Potency, µM (doses to about 28.7 µM), for the others: at the top dose activity change, negative = inhibition, hits mostly inhibitors; also: potency is read from the fitted curve at half-maximal effect; % is scaled to controls: 0 for no effect and ±100 for the full control effect
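Infected RBCs, 2% Hct / 0.05% parasitemia final; luciferase-reporter P. falciparum; cpd 96 h, 37 C, 5% CO2; luciferase detection reagent; luminescence.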
HCV inh – HCV inhibition; Huh7.5.1 HCVcc-Cre infection, luciferase reporter, 44 h; Potency, µM (top dose mostly 41.8 µM), for inactives: top-dose activity change, negative = inhibition, usual class: inhibitors; 340,000 compounds, 3.4% hits; AID 651820; also: potency is read from the fitted curve at half-maximal effect; % is scaled to controls: 0 for no effect and ±100 for the full control effect
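Infectious HCVcc-Cre (~0.5 moi) was added to cells just after compound, with cells seeded 4 h earlier at 1,000 per well. Luciferase activity after 44 h culture reported infection; substrate was incubated 15 min at room temperature before reading.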
Pf growth 48h – inhibits P. falciparum growth in the first generation, 48 h; AID 504832; Potency, µM (doses to about 28.7 µM), for the others: top-dose activity change, negative = inhibition, usual class: inhibitors; P. falciparum luciferase growth in erythrocytes, 48 h; 310,000 compounds, 5.9% hits; also: potency is read from the fitted curve at half-maximal effect; % is scaled to controls: 0 for no effect and ±100 for the full control effect
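First compound was added to culture medium, then infected red cells at 0.1% parasitemia and 2% hematocrit (final). After incubation at 37 C under 5% CO2, luciferase detection reagent was dispensed and light output recorded.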
CHX counter – counter-screen for Shiga toxin inhibitors: cycloheximide protein synthesis inhibition; cell reporter, cycloheximide protein synthesis inhibition counterscreen; max response, %; 300,000 compounds, 12% hits; AID 2314; in the data active = max response mostly above about 13%, no sharp cut-off; inactive = mostly below about 14%; also: read at 38.3 µM for the half of the compounds with a filed dose; 0% is about no effect
Shiga inhibitor – Shiga toxin inhibition. Vero cells, Shiga toxin protein synthesis inhibition reporter. inhibition, % at 38.7 µM. 290,000 compounds, 9.2% hits. AID 2315; in the data active = inhibition mostly above about 28%, no sharp cut-off; inactive = mostly below about 43%; also: 0% is about no effect
HCMV antiviral – blocks human cytomegalovirus replication. HFF cells, HCMV-luciferase reporter, 72 h; active compounds read low. activity change, negative = inhibition, % at 57.5 µM. 410,000 compounds, 4.5% hits; in the data active = activity change below about -60%; inconclusive = no clear call, values can overlap the other calls; inactive = above about -39%; also: % is scaled to controls: 0 for no effect and ±100 for the full control effect
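Screen run at 2 compound doses on HFFs infected with reporter HCMV, MOI 1 PFU/cell. Luciferase activity from cell lysates at 72 h post infection gave inhibition relative to buffer-only and Salinomycin wells.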
* = called active by the depositor; ? = inconclusive; · = no result shown. Sampled rows, rich in hits. Any-hit rate of the full collection: about 21%. Unless noted, calls follow the shape of the dose curve; as a rule, active = well fitted inhibition curve with a large enough effect; inconclusive = small, poorly fitted or top-dose-only effect, or another doubt; inactive = no such curve, though single readings can be large or run the other way.

SMILES	Pf growth 96h	HCV inh	Pf growth 48h	CHX counter	Shiga inhibitor	HCMV antiviral
CC(C)CN1CCN(C2CCN(C(C)C)CC2)C(CCO)C1 (stereo not drawn)	16.4%	·	?	-0.6	-7.6	·
O=C(CCS(=O)(=O)c1ccccc1)N(CCCN1CCOCC1)c1nc2ccc(F)cc2s1	117.3%	-5.2%	68.6%	·	·	104.0
O=C(CCN1N=C(c2ccccc2)CCC1=O)NC1CCCC1	?	4.8%	14.3%	-1.0	-6.0	-14.9
COc1ccc(Cl)cc1C(=O)NNC(=O)c1[nH]c(C)c(C(C)=O)c1C	·	?	·	·	·	63.8
CC(=O)c1ccc(/C=C/c2nc3ccccc3n2C)o1	199.8%	9.9%	159.0%	38.2*	60.8*	53.1
Cc1ccc(C)c(N2CC(O)(c3cccs3)[N+]3=C2CCCC3)c1 (stereo not drawn)	?	15.5%	10.4µM*	4.0	-12.8	?
O=C(NNCc1ccccc1)c1ccccc1	·	4.5%	·	·	·	65.7
O=C1NC(c2ccccc2)=C(c2nc3ccccc3s2)C(c2ccc(F)cc2)N1 (stereo not drawn)	13.1µM*	?	-52.3%	0.3	-16.0	-27.2
Cc1cccc(Oc2ccc(N)cc2)c1	34.3%	?	·	31.3*	42.8	60.6
Cc1cccc(NC(=O)CSCC(=O)Nc2cccc3ncccc23)c1	3.9%	-5.7%	?	·	·	0.5
N#CC(C#N)=C1C=CC=CN1/C(=C\c1ccccc1Cl)C(=O)c1ccccc1	-0.7%	?	-11.4%	-2.3	-3.9	?
Cc1ccccc1N=Nc1c(C)[nH]n(C(N)=S)c1=O	?	24.7%	?	19.7*	66.6*	-35.8
CCCC(=O)Oc1c(Sc2ccc(C)cc2)c(C)nn1-c1ccccc1	·	·	·	·	·	-7.4
CC1=C(C(=O)Nc2ccc(C)cc2C)C(c2cccs2)n2nc(SCc3ccc(Cl)cc3)nc2N1 (stereo not drawn)	·	·	·	·	·	8.2
Cc1onc(-c2ccccc2)c1C(=O)Nc1ccc(S(=O)(=O)N2CCCCC2)cc1	?	?	?	-7.0	-16.1	-2.8
CCN(CC)c1ccc(/C=N/N2CCN(c3ccccn3)CC2)cc1	22.2%	2.5%	?	1.5	-7.8	-30.7
Nc1ccc2c(c1)C(=O)C(=O)c1ccccc1-2	?	2.51µM*	·	-8.6	-27.7	-98.2*
C=C(C)COc1ccc2c(CC)cc(=O)oc2c1	-20.1%	?	36.0%	21.8*	49.3	?
O=C(NC1CCCCC1)c1cc(-c2ccc(O)cc2)on1	38.1%	4.7%	36.1%	33.3*	70.8*	9.4
CC1CC(=O)N(CC(=O)Nc2ccc(Br)cc2)c2ccccc2S1(=O)=O (stereo not drawn)	5.8%	-3.6%	-28.4%	-2.3	-4.4	-64.3*
CCOC(=O)c1c(C)n(Cc2ccccc2)c2ccc(OCC(O)Cn3nc(C)cc3C)cc12 (stereo not drawn)	8.6%	?	11.7µM*	-3.7	-4.0	69.0
O=C(NC1CC1)c1cccc(NC(=O)c2cc(S(=O)(=O)N3CCOCC3)ccc2Cl)c1	?	?	-4.8%	·	·	39.7
COc1ccc(-c2ccc(C(=O)N3CCOCC3)c3occc23)c(C)c1	·	·	·	·	·	-21.6
O=C1NN(c2ccccc2)C(=O)/C1=C\c1ccccc1	?	18.3%	20.9%	0.9	-1.5	0.1
CCOC(=O)c1sc(NC(=O)C2CCC2)cc1C	?	?	36.7%	27.7*	115.5*	-30.8
COc1ccc(/C=C2\SC(=O)N(CC(=O)NC3CCS(=O)(=O)C3)C2=O)cc1 (stereo not drawn)	110.3%	-2.8%	48.0%	-5.5	-5.7	-24.9
O=C(c1ccncc1)N1CCCC(N2CCN(c3ccc(F)cc3)CC2)C1 (stereo not drawn)	30.2%	4.0%	26.5%	27.3*	38.8*	0.7
Cc1nc2ccccn2c1-c1nnco1	135.2%	9.7%	23.3%	-1.8	-8.6	-12.9
O=C(CSc1ccc2nnc(-c3ccccn3)n2n1)Nc1ccccc1	?	17.1%	13.1µM*	1.2	-9.0	-8.8
